Laboratory results taken from the supplement of paper PMC12350171.
Structures can show the parent of a compound that is named as a salt.

Legend:
Conditions in all cases: 20 µM
[1] = tested on: Haemophilus parainfluenzae; test: growth AUC normalised to DMSO control (fraction of control); higher = less growth inhibition, active = hit call of the paper
How it was run: (§1)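 For the AUC endpoint, growth curves were integrated by the trapezoidal rule up to the exponential-to-stationary transition and normalised to DMSO controls on the same plate. The curves came from OD578 readings taken hourly for 24 h, in three biological replicates. Pathogens had been passaged anaerobically twice and inoculated at an OD578 of 0.01 into pre-reduced mGAM plates carrying 20 μM compound and 1% DMSO, sealed with breathable membranes. Medium for Haemophilus parainfluenzae also contained hemin and NAD.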

[2] = tested on: Salmonella enterica typhimurium; test: as above
How it was run: as §1

Shigella flexneri = test: as above
How it was run: as §1

Vibrio cholerae = test: as above
How it was run: as §1

[3] = tested on: Yersinia pseudotuberculosis; test: as above
How it was run: as §1

P. vulgatus RND KO = test: growth AUC normalised to DMSO control (median) (fraction of control); higher = less growth inhibition, active = hit call of the paper
How it was run: (§2)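 Each strain went through two overnight passages under anaerobic conditions before growth in mGAM in 96-well plates, starting at OD578 0.01, with each compound from the approved-drug library at 20 μM and 1% DMSO. Inside an anaerobic incubator, OD578 was recorded every hour for 24 h. Growth curves were cut off at entry into stationary phase, and the area under the curve was calculated by the trapezoidal rule and normalised to vehicle wells on the same plate. Reported values are medians of three biological replicates.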

P. vulgatus WT = test: as above
How it was run: as §2

[4] = tested on: S. enterica typhimurium WT; test: as above
How it was run: as §2

[5] = tested on: S. enterica typhimurium tolC KO; test: as above
How it was run: as §2

Measured: growth AUC normalised to DMSO control
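Throughout, for growth AUC normalised to DMSO control (median): active when median AUC fell below 0.1.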

CN1[C@@H]2CC[C@H]1C[C@@H](OC(=O)C(CO)c1ccccc1)C2 (stereo partly drawn) [Atropine sulfate monohydrate]
inactive: [1] 1.06 | [2] 1.01 | Shigella flexneri 1.06 | Vibrio cholerae 1.03 | [3] 1 | P. vulgatus RND KO 1.04 | P. vulgatus WT 1.07 | [4] 1.01 | [5] 0.987

O=C(CCCN1CCC2(CC1)C(=O)NCN2c1ccccc1)c1ccc(F)cc1 [Spiperone]
inactive: [1] 0.953 | [2] 0.978 | Shigella flexneri 0.978 | Vibrio cholerae 0.917 | [3] 0.985 | P. vulgatus RND KO 0.98 | P. vulgatus WT 0.988 | [4] 0.995 | [5] 0.979

CC1C=CC=CCCC=CC=CC=CC=CC(OC2OC(C)C(O)C(N)C2O)CC2OC(O)(CC(O)C(O)CCC(O)CC(O)CC(O)CC(=O)OC(C)C(C)C1O)CC(O)C2C(=O)O (stereo not drawn) [Nystatine]
inactive: [1] 0.988 | [2] 0.992 | Shigella flexneri 0.959 | Vibrio cholerae 0.994 | [3] 0.989 | P. vulgatus RND KO 0.988 | P. vulgatus WT 0.996 | [4] 0.997 | [5] 1

O=c1c2ccccc2[se]n1-c1ccccc1 [Ebselen]
inactive: [1] 0.874 | [2] 0.987 | Shigella flexneri 1.03 | Vibrio cholerae 0.999 | [3] 0.974 | P. vulgatus RND KO 1.04 | P. vulgatus WT 1.02 | [4] 1.02 | [5] 0.971

CCC(=O)O[C@@](Cc1ccccc1)(c1ccccc1)[C@@H](C)CN(C)C [Levopropoxyphene napsylate]
inactive: [1] 1 | [2] 0.999 | Shigella flexneri 1.04 | Vibrio cholerae 1 | [3] 1.02 | P. vulgatus RND KO 1.03 | P. vulgatus WT 1.05 | [4] 1 | [5] 0.995

C[C@@H]1CC[C@H]2[C@@H](C)C(=O)O[C@@H]3O[C@@]4(C)CC[C@@H]1[C@]32OO4 [Artemisinin]
inactive: [1] 0.986 | [2] 0.988 | Shigella flexneri 1.01 | Vibrio cholerae 0.987 | [3] 0.957 | P. vulgatus RND KO 1.02 | P. vulgatus WT 1.04 | [4] 0.996 | [5] 0.998

CCCC(C)C1(CC)C(=O)NC(=O)NC1=O (stereo not drawn) [Pentobarbital]
inactive: [1] 1.02 | [2] 1.01 | Shigella flexneri 1.05 | Vibrio cholerae 0.999 | [3] 0.986 | P. vulgatus RND KO 1.05 | P. vulgatus WT 1.06 | [4] 1.01 | [5] 0.999

C[C@@H]1C[C@@H]([C@H](O)CC2CC(=O)NC(=O)C2)C(=O)[C@@H](C)C1 [Cycloheximide]
inactive: [1] 1.03 | [2] 1 | Shigella flexneri 1.04 | Vibrio cholerae 1.01 | [3] 0.999 | P. vulgatus RND KO 1.01 | P. vulgatus WT 1.01 | [4] 0.999 | [5] 0.999

NCC1(CC(=O)O)CCCCC1 [Gabapentin]
inactive: [1] 0.891 | [2] 1.01 | Shigella flexneri 1.05 | Vibrio cholerae 1.03 | [3] 1.01 | P. vulgatus RND KO 1.04 | P. vulgatus WT 1.04 | [4] 1.01 | [5] 1.01

C[C@]12CCC(=O)C(O)=C1CC[C@@H]1[C@@H]2CC[C@]2(C)C(=O)CC[C@@H]12 [Formestane]
inactive: [1] 1.01 | [2] 1.03 | Shigella flexneri 1 | Vibrio cholerae 1.01 | [3] 0.997 | P. vulgatus RND KO 0.976 | P. vulgatus WT 0.982 | [4] 0.997 | [5] 0.927

C[C@]12Cc3c[nH]nc3C[C@@H]1CC[C@@H]1[C@@H]2CC[C@@]2(C)[C@H]1CC[C@]2(C)O [Stanozolol]
inactive: [1] 0.949 | [2] 1.01 | Shigella flexneri 0.987 | Vibrio cholerae 0.998 | [3] 1 | P. vulgatus RND KO 0.959 | P. vulgatus WT 0.966 | [4] 1.02 | [5] 0.966

CN1C[C@H](C(=O)N[C@]2(C)O[C@@]3(O)[C@@H]4CCCN4C(=O)[C@H](Cc4ccccc4)N3C2=O)C[C@@H]2c3cccc4[nH]cc(c34)C[C@H]21 [Dihydroergotamine tartrate]
inactive: [1] 1.04 | [2] 0.978 | Shigella flexneri 0.994 | Vibrio cholerae 1.02 | [3] 1.01 | P. vulgatus RND KO 0.989 | P. vulgatus WT 0.996 | [4] 1 | [5] 0.984

CN1C(=O)CCS(=O)(=O)C1c1ccc(Cl)cc1 (stereo not drawn) [Chlormezanone]
inactive: [1] 1.02 | [2] 1 | Shigella flexneri 0.992 | Vibrio cholerae 1.01 | [3] 0.995 | P. vulgatus RND KO 1.03 | P. vulgatus WT 1.02 | [4] 1 | [5] 1

CC(=O)O[C@H]1CC[C@@]2(C)C(=CC[C@@H]3[C@@H]2CC[C@]2(C)C(=O)CC[C@@H]32)C1 [Dehydroisoandosterone 3-acetate]
inactive: [1] 0.989 | [2] 0.995 | Shigella flexneri 0.966 | Vibrio cholerae 0.988 | [3] 1 | P. vulgatus RND KO 0.976 | P. vulgatus WT 0.952 | [4] 0.991 | [5] 0.903

COc1cccc(C2(O)CCCCC2CN(C)C)c1 (stereo not drawn) [Tramadol hydrochloride]
inactive: [1] 0.971 | [2] 0.98 | Shigella flexneri 0.992 | Vibrio cholerae 0.983 | [3] 0.994 | P. vulgatus RND KO 0.988 | P. vulgatus WT 0.989 | [4] 0.986 | [5] 0.986

CCN(C(C)=O)c1cccc(-c2ccnc3c(C#N)cnn23)c1 [Zaleplon]
inactive: [1] 0.975 | [2] 0.978 | Shigella flexneri 0.954 | Vibrio cholerae 0.97 | [3] 1 | P. vulgatus RND KO 1 | P. vulgatus WT 1 | [4] 1 | [5] 0.992

CCOC(=O)c1cncn1[C@H](C)c1ccccc1 [Etomidate]
inactive: [1] 1.02 | [2] 1.01 | Shigella flexneri 1 | Vibrio cholerae 1.03 | [3] 0.984 | P. vulgatus RND KO 1.07 | P. vulgatus WT 1.1 | [4] 1 | [5] 0.978

C[N+]1(C)[C@@H]2CC[C@H]1C[C@@H](OC(=O)C(CO)c1ccccc1)C2 (stereo partly drawn) [Methylatropine nitrate]
inactive: [1] 1.05 | [2] 1.01 | Shigella flexneri 1.03 | Vibrio cholerae 1.02 | [3] 1 | P. vulgatus RND KO 1.02 | P. vulgatus WT 1.04 | [4] 0.999 | [5] 1.02

CC[C@@H](C(N)=O)N1CCCC1=O [Levetiracetam]
inactive: [1] 1.04 | [2] 1.01 | Shigella flexneri 1.03 | Vibrio cholerae 1.05 | [3] 1.01 | P. vulgatus RND KO 1.01 | P. vulgatus WT 1.03 | [4] 1.01 | [5] 1

CO[C@]12C[C@@H](COC(=O)c3cncc(Br)c3)CN(C)[C@@H]1Cc1cn(C)c3cccc2c13 [Nicergoline]
inactive: [1] 1.03 | [2] 1.01 | Shigella flexneri 1 | Vibrio cholerae 0.996 | [3] 1 | P. vulgatus RND KO 0.933 | P. vulgatus WT 0.948 | [4] 1 | [5] 0.942

CC(C)CC(N(C)C)C1(c2ccc(Cl)cc2)CCC1 (stereo not drawn) [Sibutramine hydrochloride]
inactive: [1] 0.969 | [2] 1 | Shigella flexneri 0.971 | Vibrio cholerae 0.967 | [3] 1 | P. vulgatus RND KO 1.02 | P. vulgatus WT 1.02 | [4] 1 | [5] 0.999

CC(=O)O[C@H]1C[C@H](O[C@H]2[C@@H](O)C[C@H](O[C@H]3[C@@H](O)C[C@H](O[C@H]4CC[C@@]5(C)[C@H](CC[C@@H]6[C@@H]5C[C@@H](O)[C@]5(C)[C@@H](C7=CC(=O)OC7)CC[C@]65O)C4)O[C@@H]3C)O[C@@H]2C)O[C@H](C)[C@H]1O[C@@H]1O[C@H](CO)[C@@H](O)[C@H](O)[C@H]1O [Lanatoside C]
inactive: [1] 1.04 | [2] 1.01 | Shigella flexneri 1.01 | Vibrio cholerae 1.02 | [3] 0.984 | P. vulgatus RND KO 1.01 | P. vulgatus WT 1.06 | [4] 1.01 | [5] 0.997

CN1[C@@H]2C[C@@H](OC(=O)[C@H](CO)c3ccccc3)C[C@H]1[C@@H]1O[C@@H]12 [Scopolamine hydrochloride]
inactive: [1] 1.06 | [2] 1.03 | Shigella flexneri 1.06 | Vibrio cholerae 1.06 | [3] 1.03 | P. vulgatus RND KO 1.03 | P. vulgatus WT 1.05 | [4] 1 | [5] 1.01

CC(C)c1c(CN(C)C(C)Cc2ccccc2)n(C)n(-c2ccccc2)c1=O (stereo not drawn) [Famprofazone]
inactive: [1] 0.971 | [2] 0.997 | Shigella flexneri 1.03 | Vibrio cholerae 0.965 | [3] 1 | P. vulgatus RND KO 0.992 | P. vulgatus WT 1 | [4] 1.01 | [5] 0.871

CCN(CC)C(C)C(=O)c1ccccc1 (stereo not drawn) [Amfepramone hydrochloride]
inactive: [1] 0.998 | [2] 0.995 | Shigella flexneri 0.982 | Vibrio cholerae 0.999 | [3] 1.02 | P. vulgatus RND KO 1.01 | P. vulgatus WT 1.01 | [4] 1.01 | [5] 0.988

CC(=O)NC1CCSC1=O (stereo not drawn) [Citiolone]
inactive: [1] 1.03 | [2] 1.01 | Shigella flexneri 1 | Vibrio cholerae 1.03 | [3] 0.985 | P. vulgatus RND KO 1.03 | P. vulgatus WT 1.04 | [4] 1 | [5] 1.01

O=c1[nH]c2ccccc2n1C1CCN(CCCC(c2ccc(F)cc2)c2ccc(F)cc2)CC1 [Pimozide]
inactive: [1] 0.788 | [2] 0.998 | Shigella flexneri 1 | Vibrio cholerae 1.07 | [3] 1.02 | P. vulgatus RND KO 1.14 | P. vulgatus WT 1 | [4] 0.998 | [5] 0.971
